Molecules are shown by their SMILES. Activity calls are given as the source filed them. How the source made its calls: active means hit-call score of the fitted dose curve at least 0.9, where 1 is the maximum; inactive means score below 0.9.

In PubChem BioAssay (EPA / NIEHS) one finds outcome and AC50 data, which are given here for 14 compounds.

The nature of this assay: Tanguay_ZF_120hpf_EDEM: Oregon State University Tanguay Lab 120 Hour Post-fertilization zebrafish Assay for Edema Malformation (AID 2284400). How it is done: Tanguay_ZF_120hpf is a whole embryo, multiplexed endpoint assay using zebrafish larvae exposed for 120 hours post fertilization on a 96-well plate.Tanguay_ZF_120hpf_EDEM is one of one assay component(s) measured or calculated from the Tanguay_ZF_120hpf assay. It is designed to make measurements of zebrafish development as detected with brightfield microscopy of developing zebrafish embryos.Data from the assay component Tanguay_ZF_120hpf_EDEM was analyzed into 1 assay endpoints. This assay endpoint, Tanguay_ZF_120hpf_EDEM, was analyzed in the positive analysis fitting direction relative to DMSO as the negative control and baseline of activity. Using a type of morphology reporter, gain-of-signal activity can be used to understand changes in developmentals as they relate to the whole embryo. To generalize the intended target to other relatable targets, this assay endpoint is annotated to the zebrafish development intended target family, where the subfamily is embryonic edema.
Zebrafish husbandry: Tropical 5D wild-type adult zebrafish were housed in at an approximate density of 1000 per 100 gallon tank at the Sinnhuber Aquatic Research Laboratory, Oregon State University, Corvallis, OR. Each tank was kept at standard laboratory conditions of 28C on a 14-h light/10-h dark photoperiod in fish water consisting of reverse osmosis water supplemented with a commercially available salt (Instant Ocean). Spawning funnels were placed into the tanks the night prior, and embryos were collected and staged. To increase bioavailability, the chorion was enzymatically removed using pronase (63.6mg/ml, >/= 3.5U/mg, Sigma-Aldrich: P5147) at 4 hours post fertilization (hpf) using a custom automated dechorionator.Chemical exposures: Six hpf dechorionated embryos were placed 1 embryo per well in a 96-well plate prefilled with 90 ul of EM using automated embryo placement systems (AEPS). Ten microliters of each row of dilution plate 2 was added to 2 exposure plates. The final DMSO concentration used was 0.64% (vol/vol). Thirty-two embryos were also exposed to 5uM trimethyltin chloride (positive control). Plates were sealed to prevent evaporation and foil covered to reduce light exposure and kept in a 28C incubator. Embryos were statically exposed until 120 hpf. At 24 hpf, embryos were assessed for photomotor response using a custom photomotor response analysis tool (PRAT) and for developmental toxicity endpoints (MO24: mortality at 24 hpf, DP: developmental progression, SM: spontaneous movement, and NC: notochord distortion). At 120 hpf, locomotor activity was measured using Viewpoint Zebralab and assessed for 13 endpoints. Zebrafish acquisition and analysis program (ZAAP), a custom program designed to inventory, acquire, and manage zebrafish data, was used to collect developmental endpoints as either present or absent (i.e., binary responses were recorded). If mortality occurred for an embryo (at either 24 or 120 hpf), the non-mortality endpoints were not measured.
Turning to `O=C(O)C(F)(F)C(F)(F)C(=O)O`, the compound was called inactive.
The same measure, in the same setting: the result for `OCC(F)(F)OC(F)(F)C(F)(F)OC(F)(F)C(F)(F)OC(F)(F)F` reads “inactive”.
Turning to `NC(=O)C(F)(F)C(F)(F)F`, the result was inactive.
On the same count and under the same terms, for `O=S(=O)(F)C(F)(F)C(F)(F)C(F)(F)C(F)(F)C(F)(F)C(F)(F)C(F)(F)C(F)(F)F` the value was “inactive”; for `O=C(O)C(F)(F)OC(F)(F)C(F)(F)OC(F)(F)F`, “inactive”.
On the same count and under the same terms, for `C=CC(=O)OCC(F)(F)C(F)F` the value was “inactive”.
For `O=C(O)C=CC(F)(C(F)(F)F)C(F)(F)F`, the outcome was inactive.
Consider `OCC(F)(F)OC(F)(F)C(F)(F)OC(F)(F)C(F)(F)OC(F)(F)CO`, for which the AC50 is 28.9 µM (active).
For `CC(O)C(F)(F)C(F)(F)F` (centres undefined), the call was inactive.
Still for that read-out and setting: the result for `O=C(O)C(F)(F)OC(F)(F)C(F)(F)OC(F)(F)C(=O)O` reads “inactive”; that for `OCC(F)(F)OC(F)(F)C(F)(F)OC(F)(F)CO`, “inactive”; that for `FC(F)(F)C(F)(C(F)(F)F)C(F)(F)C(F)(F)CC1CO1` (centres undefined), “inactive”.
Still for that read-out and setting: for `COC(=O)C(F)(F)C(F)(F)OC(F)(C(F)(F)F)C(F)(F)OC(F)=C(F)F` (centres undefined) the value was “inactive”; for `O=C(O)C(F)(OC(F)(F)C(F)(F)C(F)(F)F)C(F)(F)F` (centres undefined), “inactive”.
